RGS7-Gao reg: human RGS7-Galphao interaction regulation. P09471. Multiplexed bead flow cytometry, RGS7-Galphao binding; actives lie on both sides. binding response (% of control), % at 10 µM. actives 0.35% (n = 220,000); in the data active = binding response below about 49% or above about 150%; inconclusive = no clear call, values can overlap the other calls; inactive = in between;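 also: fluorescent Galphao held in activated GDP-AlF4 state binding bead-coupled RGS7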
Target sequence (P09471 whole entry, looked up): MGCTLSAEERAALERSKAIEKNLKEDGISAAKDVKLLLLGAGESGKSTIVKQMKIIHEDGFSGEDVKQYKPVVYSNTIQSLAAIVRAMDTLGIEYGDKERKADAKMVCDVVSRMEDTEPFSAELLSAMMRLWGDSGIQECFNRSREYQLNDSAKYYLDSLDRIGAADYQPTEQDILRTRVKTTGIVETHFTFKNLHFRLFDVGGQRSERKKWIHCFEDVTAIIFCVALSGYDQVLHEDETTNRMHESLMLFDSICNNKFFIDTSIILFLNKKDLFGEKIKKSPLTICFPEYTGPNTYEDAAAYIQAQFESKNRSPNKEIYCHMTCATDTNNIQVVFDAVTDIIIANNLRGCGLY
RGS16-Gao HTS: RGS16-Galphao interaction regulator (human); bead-based flow cytometry RGS16-Galphao binding, fluorescence; actives lie on both sides; actives 0.38% (n = 220,000); binding response (% of control), % at 10 µM; O15492+P09471; call rule not given here;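 also: Galphao activated by GDP with aluminum fluoride before binding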
Target sequence (O15492 whole entry, looked up): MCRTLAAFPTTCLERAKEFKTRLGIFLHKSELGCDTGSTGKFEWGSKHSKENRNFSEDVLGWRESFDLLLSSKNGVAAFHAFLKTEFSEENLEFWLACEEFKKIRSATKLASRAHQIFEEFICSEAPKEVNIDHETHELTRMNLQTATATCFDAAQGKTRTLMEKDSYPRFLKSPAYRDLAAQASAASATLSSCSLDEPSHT
Target sequence (P09471 whole entry, looked up): as the sequence (P09471 whole entry, looked up) above
RGS4-Gao reg: modulates binding of RGS4 to human Galphao; Multiplexed bead flow cytometry; actives lie on both sides; binding response (% of control), % at 10 µM; actives 0.33% (n = 220,000); in the data active = binding response below about 49% or above about 150%; inactive = in between;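 also: fluorescent Galphao activated with aluminum fluoride binding bead-coupled RGS4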
Avidin fluor: avidin bead compound fluorescence profile; actives 0.38% (n = 220,000); Avidin beads, compound fluorescence 488/530 nm, flow cytometry; stronger effect = higher value; AID 1775; fluorescence (KMESF) at 10 µM; in the data active = fluorescence above about 47
GSH bead fluor: compound fluoresces at 488/530 nm on GSH beads; GSH beads flow cytometry, compound fluorescence 488/530 nm; stronger effect = higher value; fluorescence (KMESF) at 10 µM; actives 0.25% (n = 190,000); in the data active = fluorescence above about 89;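 also: glutathione beads carrying GST-tagged Bcl family fusion proteins plus one bare bead set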
RGS8-Gao: regulators of human RGS8-Galphao interaction. multiplexed bead flow cytometry, RGS8-Galphao binding; actives lie on both sides. actives 0.34% (n = 220,000). response (percent of control binding), % at 10 µM. AID 1423. P09471; in the data active = response below about 60% or above about 140%; inactive = in between;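 also: Galphao activated as the GDP aluminium fluoride complex binding bead-coupled RGS8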
Hits are given with their value; – = inactive; ? = inconclusive; · = no result shown; ! = a repeat was not active. Hits are enriched below; roughly 1.2% of the tested compounds scored in any of these assays.

SMILES | RGS7-Gao reg | RGS16-Gao HTS | RGS4-Gao reg | Avidin fluor | GSH bead fluor | RGS8-Gao
C[n+]1nc(Nc2cccc(F)c2)sc1-c1ccc(C(=O)O)cc1 | ? | – | – | – | · | –
Cc1ccc(-c2cc(C(=O)N/N=C/c3ccco3)n[nH]2)s1 | – | – | – | – | – | –
CCc1ccc[n+](-c2nc3ccccc3nc2C(=C=[N-])C#N)c1 | ? | – | – | – | · | –
COC(=O)c1cccc2nc3c(C(C)O)cccc3nc12 (configuration not stated) | ? | – | – | – | · | –
Cc1ccc(S(=O)(=O)N(C)C)cc1NC(=O)COC(=O)c1ccc2c(c1)NC(=O)CS2 | ? | – | – | – | · | –
Cn1nnc(NC(=O)CSc2ccc(Cl)cc2)n1 | – | – | – | 48 | – | –
Cc1cc(N)nc(C)c1C#N | – | – | – | – | – | –
Cc1nc2ccccn2c1-c1nnco1 | – | – | – | 47 | – | –
O=[N+]([O-])c1ccc(Cl)c(/C=N/Nc2nc(N3CCOCC3)nc(N3CCOCC3)n2)c1 | – | – | – | 354 | – | –
CCN(CC)CCN1C(=O)c2ccccc2NC1c1ccc(F)cc1 (configuration not stated) | – | – | – | – | – | –
N#Cc1cc(-c2ccc(Cl)cc2)cnc1Sc1ccccc1 | 15 | 1.3 | 21 | – | – | 12
CC1(C)CC(=O)C2=C(C1)N(c1ccc(F)cc1)C(N)=C(C#N)C2c1cccs1 (configuration not stated) | – | – | – | – | – | –
COc1ccc(CN2CCC(CO)(Cc3ccccc3C(F)(F)F)CC2)c(F)c1 | – | – | – | – | – | –
COc1ccc(N=C2S/C(=C\c3ccc(OCC(=O)O)cc3)C(=O)N2CCc2c[nH]c3ccccc23)cc1 | – | – | – | – | – | –
O=C(Nc1ccc2ccccc2c1)c1onc2c1CCCC2 | – | – | – | 57 | – | –
CCOc1cc(/C=N/O)ccc1OCc1ccc([N+](=O)[O-])cc1 | – | – | – | – | – | –
N/N=c1\sc2ccccc2n1-c1ccccc1 | – | – | – | 47 | – | –
Cc1nc2ccc(NC(=O)N(C)c3ccccc3)cc2s1 | – | – | – | – | – | –
CCO[C@@H]1OC(C(=O)N2CCN(Cc3ccc4c(c3)OCO4)CC2)=C[C@H](c2csc3ccccc23)[C@H]1CCCO | – | – | – | – | – | –
Cc1cc(C)c[n+](-c2nc3ccccc3nc2C(=C=[N-])C#N)c1 | – | – | – | – | 238! | –
Cc1c(Cl)cccc1NC(=O)C1Cc2ccccc2CN1C(=O)c1ccccc1 (configuration not stated) | – | – | – | – | – | –
COc1ccc(N(CC(=O)Nc2cc(C)on2)S(=O)(=O)c2ccc(Cl)cc2)cc1 | – | – | – | – | 250 | –
CCC(c1nnnn1Cc1cccs1)N1CCN(C2CCCC2)CC1 (configuration not stated) | – | – | – | – | – | –
CCC(=O)N(CCC(c1ccc(C)cc1)c1ccco1)Cc1ccco1 (configuration not stated) | ? | – | – | – | · | –
CCC(=O)NC(Nc1ncc(C)s1)(C(=O)OC)C(F)(F)F (configuration not stated) | – | – | – | – | 124 | –
SMILES | RGS7-Gao reg | RGS16-Gao HTS | RGS4-Gao reg | Avidin fluor | GSH bead fluor | RGS8-Gao
NS(=O)(=O)c1ccc(NS(=O)(=O)c2ccc(NC(=O)c3ccc(-c4ccccc4)cc3)cc2)cc1 | – | – | – | 373 | – | –
Brc1ccccc1-c1nnc(CSc2nnc3sc4ccccc4n23)o1 | – | – | – | – | 257 | –
CCc1c(C(=O)NNC(=S)NCCc2ccccc2)csc1C | – | – | – | – | 148 | –
CCOC(=O)C(NC(C)=O)(Nc1cccc(F)c1)C(F)(F)F (configuration not stated) | – | – | – | – | – | –
CC(C)C12CN3CC(C(C)C)(CN(C1)C3c1ccccc1)C2O (configuration not stated) | – | – | – | – | 253 | –
CC1CCCCN1CCCNC(=O)c1cc(Br)c(Br)[nH]1 (configuration not stated) | – | – | – | – | – | –
Cc1cc(C)n2ncc(C(=O)NCc3ccccc3)c2n1 | – | – | – | – | 264 | –
COc1c(Cl)cc(Cl)cc1C(=O)Nc1ccc(C(=O)O)cc1 | – | – | – | – | – | –
Nc1nc(-c2ccc3c(c2)CCO3)cs1 | – | – | – | – | – | –
O=C(COC(=O)c1cccc(S(=O)(=O)N2CCc3ccccc3C2)c1)NCc1ccco1 | – | – | – | – | 256 | –
COc1cc(NC(=O)Cn2nc(C(F)(F)F)c(Br)c2C)cc([N+](=O)[O-])c1 | – | – | – | – | – | –
CCCCOc1ccc(C2CC(=O)NC2=O)cc1 (configuration not stated) | – | – | – | 79 | – | –
CCOC(=O)N1CCN(C(=O)C(=O)NN)CC1 | – | – | – | – | – | –
COc1cccc(CN2CCN(Cc3cccn3-c3cccnc3)CC2CCO)c1 (configuration not stated) | – | – | – | – | – | –
O=C(NC(=S)Nc1ccc(N2CCOCC2)cc1)c1ccc2c(c1)OCCO2 | – | – | – | – | – | –
COc1ccc(N=C2S/C(=C\c3ccc(N4CCOCC4)o3)C(=O)N2CCc2c[nH]c3ccccc23)cc1 | – | – | – | – | 113 | –
CCC(=O)N1CCc2cc(Br)cc(S(=O)(=O)NCc3ccco3)c21 | – | – | – | – | – | –
CCn1cc(-c2n[nH]c(=S)n2-c2ccc(C)cc2Br)c(=O)c2ccc(C)nc21 | ? | – | – | – | · | –
Cc1ccccc1-n1c(=O)c(C#N)cc2c(=O)n3ccccc3nc21 | – | – | – | – | – | –
Cc1cc(Oc2ccc([N+](=O)[O-])cc2)nc(N2CCOCC2)n1 | ? | – | – | – | · | –
Cc1ccc(CS(=O)(=O)c2ccc(C(=O)N3CCN(c4ccccn4)CC3)cc2[N+](=O)[O-])cc1 | – | – | – | 60 | – | –
Cc1ccc(-n2c3nc(=O)[nH]c(=O)c-3cc3cc([N+](=O)[O-])ccc32)cc1 | – | – | – | 55 | – | –
CCC(=O)N1CCc2cc(Br)cc(S(=O)(=O)CCC(=O)NCc3ccco3)c21 | – | – | – | 51 | – | –
CCOc1ccccc1NC(=O)N1C2CCCC1CC(NC(=O)C1CC1)C2 (configuration not stated) | – | – | – | – | 96 | –
Cc1c(CCOC(=O)C23CC4CC(CC(C4)C2)C3)sc[n+]1CC#N | – | – | – | – | – | –
SMILES | RGS7-Gao reg | RGS16-Gao HTS | RGS4-Gao reg | Avidin fluor | GSH bead fluor | RGS8-Gao
COc1ccc(CCNC(=O)CN(c2ccccc2OC)S(C)(=O)=O)cc1OC | – | – | – | – | 263 | –
CC(C)NC(=O)/C(C#N)=C/c1ccc(N(C)C)o1 | ? | – | – | – | · | –
CCCNc1[nH]c(=O)n(C)c(=O)c1N=O | – | – | – | 69 | – | –
Cc1ccc[n+](-c2nc3ccccc3nc2C(=C=[N-])C#N)c1 | ? | – | – | 61! | – | –
Cc1ccnc2nc(C(=O)Nc3nccs3)nn12 | – | – | – | – | 253 | –
COc1ccc(Cn2c(=O)[nH]c3cc(C(=O)NCc4ccc5c(c4)OCO5)ccc3c2=O)cc1 | – | – | – | 65 | – | –
CN1CCN(c2ccc(Cl)cc2NC(=O)c2nn(-c3ccccc3)c(=O)c3ccccc23)CC1 | – | – | – | – | 92 | –

Bioassay records from PubChem.
